Assay results taken from PubChem BioAssay (NCI).
Compounds without any hit were thinned out: in the full panel of roughly 79,000, 15% have a hit. Values without a mark were called inactive. Active and inactive are the calls of the source. Rule as the data show it: active = growth inhibition above about 70%; inactive = the rest. Where a SMILES comes first, the peptide text is derived from it.

Assay: NCI Yeast Anticancer Drug Screen. Data for the sgs1 mgt1 strain (AID 161);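 also: 0% = growth of cultures given vehicle only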
Settings: S. cerevisiae sgs1 mgt1 strain, at 50.0 µM, hits give high values
How it was run: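 Yeast cells carrying a defined DNA-repair defect were exposed to test compounds. Growth inhibition was measured relative to vehicle-treated controls.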

**Q.** With `Cc1cnc2ccccc2c1` as the compound, how does the growth inhibition read?
**A.** Its growth inhibition is -5.45%.

**Q.** With `O=C(O)CS/C(=N\S(=O)(=O)c1ccccc1)Nc1cccc(Cl)c1` as the compound, how does the growth inhibition read?
**A.** Its growth inhibition is 19.1%.

**Q.** For `COc1ccccc1CC(=O)C(O)(C(F)(F)F)C(F)(F)F`, which growth inhibition is on record?
**A.** Its growth inhibition is -18.9%.

**Q.** For `O=C(O)c1nc(N=Nc2ccc(S(=O)(=O)O)cc2)[nH]c1C(=O)O`, which growth inhibition is on record?
**A.** Its growth inhibition is 9.8%.

**Q.** Which growth inhibition does the source give for `Cc1ccc(S(=O)(=O)C(C#N)CCC(=O)c2ccc(Cl)cc2)cc1` (stereo not given) here?
**A.** Its growth inhibition is 6.75%.

**Q.** For `CC(=O)/C(C)=N/Nc1ccccc1`, which growth inhibition is on record?
**A.** The growth inhibition was -2.6%.

**Q.** For `O=C(COc1ccc(Cl)cc1)Oc1c(Cl)cc(Cl)cc1Cl`, which growth inhibition is on record?
**A.** Its growth inhibition is 98.7% (active).

**Q.** With `N#C/C(=C\c1ccco1)C(N)=O` as the compound, how does the growth inhibition read?
**A.** The growth inhibition was -14.6%.

**Q.** For `CCCCN=C1Nc2nc(=NCCCC)nc3c(Br)cc(Br)c(n23)N1`, which growth inhibition is on record?
**A.** The growth inhibition was 5.4%.

**Q.** With `Cc1c(CCC(C)C)oc2cc3oc(CCC(C)C)c(C)c3cc12` as the compound, how does the growth inhibition read?
**A.** The growth inhibition was 2%.

**Q.** For `ClC1=C(Cl)C2(Cl)C3C(c4ccc(I)cc4C4C3C3(Cl)C(Cl)=C(Cl)C4(Cl)C3(Cl)Cl)C1(Cl)C2(Cl)Cl` (stereo not given), which growth inhibition is on record?
**A.** The growth inhibition was 8.8%.

**Q.** Which growth inhibition does the source give for `Nc1nc(-c2cc(Br)ccc2N=NN2CCOCC2)nc2ccc(Br)cc12` here?
**A.** The growth inhibition was 99.3% (active).

**Q.** Which growth inhibition does the source give for `COc1ccc(Br)cc1C=Nc1ccccc1` here?
**A.** Its growth inhibition is 19.2%.

**Q.** With `CC(=O)OC/C=C(\C)CCC=C(C)C` as the compound, how does the growth inhibition read?
**A.** The growth inhibition was -12.2%.

**Q.** With `O=C(O)c1c(Br)c(Br)c(Br)c(Br)c1C(=O)Nc1ccc(Br)cc1` as the compound, how does the growth inhibition read?
**A.** The growth inhibition was 5.8%.

**Q.** With `Nc1nc(Cl)c2ncn(C3OC(CO)C(O)C3O)c2n1` (stereo not given) as the compound, how does the growth inhibition read?
**A.** The growth inhibition was -1.9%.

**Q.** With `C=CCOC/C=C\CCOCC/C=C/COCC=C` (tested in a mixture with another compound) as the compound, how does the growth inhibition read?
**A.** The growth inhibition was 6.25%.

**Q.** Which growth inhibition does the source give for `O=[N+]([O-])c1ccc(-c2cc3ccccn3c2)cc1` here?
**A.** Its growth inhibition is -9.7%.

**Q.** For `C/C(CC/C(C)=N/O)=N\O`, which growth inhibition is on record?
**A.** Its growth inhibition is -0.55%.

**Q.** Which growth inhibition does the source give for `Nc1cccc(Cl)c1C(=O)O` here?
**A.** The growth inhibition was -10.8%.

**Q.** With `CNc1nc2c(C)ccc3[nH]c(NC)nc3c-2n1` as the compound, how does the growth inhibition read?
**A.** Its growth inhibition is -6.65%.

**Q.** For `CC(=O)C1CCC2C3CC=C4CC(O)C=CC4(C)C3CCC12C` (stereo not given), which growth inhibition is on record?
**A.** The growth inhibition was 11.2%.

**Q.** For `CC(=O)C1(SCCO)CCC2C3CCC4=CC(=O)CCC4(C)C3CCC21C` (stereo not given), which growth inhibition is on record?
**A.** The growth inhibition was 97% (active).

**Q.** For `OC(c1ccccc1)C(Cc1ccccc1)N1CCCCC1` (stereo not given), which growth inhibition is on record?
**A.** The growth inhibition was 23.2%.

**Q.** Which growth inhibition does the source give for `CC(=O)NC(CO)C(=O)NC(Cc1ccc(O)cc1)C(=O)NCC(N)=O` (stereo not drawn) (Ac-Ser-Tyr-Gly-NH2; configuration not given here) here?
**A.** Its growth inhibition is -9.4%.

**Q.** For `CCCCCCCCC(O)C(O)CCCCCCCC(=O)OC` (stereo not given), which growth inhibition is on record?
**A.** Its growth inhibition is -4.55%.

**Q.** Which growth inhibition does the source give for `CC(=N\NS(=O)(=O)c1ccc(C)cc1)/C(C)=N/NS(=O)(=O)c1ccc(C)cc1` here?
**A.** The growth inhibition was 12.8%.

**Q.** With `N#C/C(=C\c1ccc(C#N)cc1)C(=O)O` as the compound, how does the growth inhibition read?
**A.** The growth inhibition was -30%.

**Q.** With `Cc1ccc(S(=O)(=O)C2c3nc4ccccc4cc3-c3nc4ccccc4nc32)cc1` (stereo not given) as the compound, how does the growth inhibition read?
**A.** Its growth inhibition is -17.8%.

**Q.** Which growth inhibition does the source give for `CC(=O)Nc1ccc(F)c(N)c1` here?
**A.** The growth inhibition was 8.7%.

**Q.** Which growth inhibition does the source give for `Clc1ccc(-c2oc(-c3ccc(Cl)cc3)c3ccccc23)cc1` here?
**A.** Its growth inhibition is 4.75%.

**Q.** With `N#CC12CC=C(c3ccccc3)N=C1NC(c1ccccc1)=CC2` (stereo not given) as the compound, how does the growth inhibition read?
**A.** Its growth inhibition is -31.7%.

**Q.** For `O=C1SCC(O)=C1/C=N/Nc1nc2ccccc2o1`, which growth inhibition is on record?
**A.** The growth inhibition was 27.1%.

**Q.** For `Cc1ccc(Sc2ccc3ccccc3c2)nc1`, which growth inhibition is on record?
**A.** The growth inhibition was -17.6%.

**Q.** Which growth inhibition does the source give for `C/C=C/C(=O)N1C(=O)OC[C@@H]1c1ccccc1` here?
**A.** Its growth inhibition is 49.7%.

**Q.** Which growth inhibition does the source give for `O=C(/C=C/C(=O)NCCc1ccccc1)NCCc1ccccc1` here?
**A.** Its growth inhibition is 9.15%.

**Q.** For `O=C(OCC(F)(F)C(F)(F)C(F)(F)C(F)(F)C(F)(F)C(F)F)OCC(F)(F)C(F)(F)C(F)(F)C(F)(F)C(F)(F)C(F)F`, which growth inhibition is on record?
**A.** The growth inhibition was -5.45%.

**Q.** For `CCOc1ccccc1C1=CCCCCC1`, which growth inhibition is on record?
**A.** Its growth inhibition is -9%.

**Q.** Which growth inhibition does the source give for `CN(c1ccccc1)S(=O)(=O)c1cccc([N+](=O)[O-])c1` here?
**A.** The growth inhibition was 0%.

**Q.** With `O=C(NO)Oc1cccc2ccccc12` as the compound, how does the growth inhibition read?
**A.** Its growth inhibition is 0.25%.
